# Source: PMC7862700, “An all-to-all approach to the identification of sequence-specific readers for epigenetic DNA modifications on cytosine”
# What was measured:
# Test in all cases: DAPPL (digital affinity profiling via proximity ligation, sequencing); 10 mM Tris-HCl pH 7.5, 50 mM NaCl, 1 mM DTT, 4% glycerol, room temperature, 30 min; GST-TFs on glutathione beads, 16-mer random dsDNA library, 0.1% formaldehyde crosslink after washing; high values mean tight binding
# FLI1 = target: T1, FLI1 (Homo sapiens, UniProt Q01543 1-452); conditions: protein: recombinant; tags: N-terminal GST; dsDNA, one strand shown
# T1 sequence: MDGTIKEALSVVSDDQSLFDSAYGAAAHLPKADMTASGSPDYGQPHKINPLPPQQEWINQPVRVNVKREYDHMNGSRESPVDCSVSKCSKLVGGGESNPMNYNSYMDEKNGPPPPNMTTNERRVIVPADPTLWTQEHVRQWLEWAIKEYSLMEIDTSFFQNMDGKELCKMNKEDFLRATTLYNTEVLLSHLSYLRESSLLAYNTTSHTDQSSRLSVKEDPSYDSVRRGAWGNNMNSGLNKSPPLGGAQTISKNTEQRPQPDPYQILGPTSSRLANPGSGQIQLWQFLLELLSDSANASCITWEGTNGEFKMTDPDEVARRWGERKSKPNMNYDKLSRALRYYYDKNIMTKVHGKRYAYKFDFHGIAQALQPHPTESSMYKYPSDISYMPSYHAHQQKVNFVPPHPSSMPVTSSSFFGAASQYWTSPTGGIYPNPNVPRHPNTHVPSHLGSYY
# How it was run: (§1)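 In yeast, human transcription factors were expressed with a GST fusion, then pulled down on glutathione beads and given DNA barcodes. Pooled with a tag-only sample, they were exposed to 200 nmole of a 16-mer random double-stranded DNA library (Tris/NaCl/DTT/glycerol buffer, room temperature, 30 min), washed, crosslinked with 0.1% formaldehyde, proximity-ligated using BsaI/T4 ligase for 1 h at 37 °C, PCR-amplified and read on an Illumina NextSeq500. Each hexamer's frequency of reads for a factor, divided by the matching frequency for the tag-only sample, gives the binding signal.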
# ELK1 = target: T2, ELK1 (Homo sapiens, UniProt P19419 1-428); conditions: protein: recombinant; tags: N-terminal GST; dsDNA, one strand shown
# T2 sequence: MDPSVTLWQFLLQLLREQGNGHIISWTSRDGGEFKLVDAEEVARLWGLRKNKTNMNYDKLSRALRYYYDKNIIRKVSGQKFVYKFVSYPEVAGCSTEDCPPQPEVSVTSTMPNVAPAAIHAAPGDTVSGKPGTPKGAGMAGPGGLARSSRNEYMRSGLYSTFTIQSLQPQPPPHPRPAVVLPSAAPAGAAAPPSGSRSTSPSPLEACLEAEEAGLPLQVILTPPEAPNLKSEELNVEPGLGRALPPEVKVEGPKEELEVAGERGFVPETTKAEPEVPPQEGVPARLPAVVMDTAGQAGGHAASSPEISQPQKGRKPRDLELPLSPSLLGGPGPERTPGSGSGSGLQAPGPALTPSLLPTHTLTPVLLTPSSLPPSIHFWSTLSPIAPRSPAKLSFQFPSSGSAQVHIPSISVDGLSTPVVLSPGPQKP
# How it was run: as §1
# GABPA = target: T3, GABPA (Homo sapiens, UniProt Q06546 1-454); conditions: protein: recombinant; tags: N-terminal GST; dsDNA, one strand shown
# T3 sequence: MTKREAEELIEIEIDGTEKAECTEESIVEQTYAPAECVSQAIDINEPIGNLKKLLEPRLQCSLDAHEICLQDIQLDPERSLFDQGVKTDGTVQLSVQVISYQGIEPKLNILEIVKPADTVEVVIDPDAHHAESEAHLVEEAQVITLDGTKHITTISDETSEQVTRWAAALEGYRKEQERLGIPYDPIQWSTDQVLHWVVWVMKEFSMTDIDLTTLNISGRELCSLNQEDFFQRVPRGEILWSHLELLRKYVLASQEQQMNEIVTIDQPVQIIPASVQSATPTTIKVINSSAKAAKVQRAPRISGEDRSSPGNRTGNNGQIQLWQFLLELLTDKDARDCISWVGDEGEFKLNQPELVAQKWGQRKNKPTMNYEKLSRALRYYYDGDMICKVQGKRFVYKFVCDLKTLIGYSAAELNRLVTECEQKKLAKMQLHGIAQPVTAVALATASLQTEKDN
# How it was run: as §1
# ERG = target: T4, ERG (Homo sapiens, UniProt P11308 1-479); conditions: protein: recombinant; tags: N-terminal GST; dsDNA, one strand shown
# T4 sequence: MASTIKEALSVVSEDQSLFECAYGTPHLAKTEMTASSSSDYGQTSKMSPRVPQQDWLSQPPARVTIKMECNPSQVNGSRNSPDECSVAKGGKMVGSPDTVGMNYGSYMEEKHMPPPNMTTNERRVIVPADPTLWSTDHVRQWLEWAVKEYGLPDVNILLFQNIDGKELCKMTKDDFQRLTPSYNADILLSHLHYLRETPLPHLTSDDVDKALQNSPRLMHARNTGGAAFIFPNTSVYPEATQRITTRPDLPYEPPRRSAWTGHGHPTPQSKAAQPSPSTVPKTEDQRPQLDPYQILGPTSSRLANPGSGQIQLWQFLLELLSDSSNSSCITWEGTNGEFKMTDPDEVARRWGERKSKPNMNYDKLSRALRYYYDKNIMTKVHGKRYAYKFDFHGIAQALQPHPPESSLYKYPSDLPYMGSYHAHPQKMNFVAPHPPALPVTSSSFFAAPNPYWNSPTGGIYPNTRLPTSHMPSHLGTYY
# How it was run: as §1
# ELF1 = ELF1 (Homo sapiens, UniProt P32519 1-619); conditions: protein: recombinant; tags: N-terminal GST; dsDNA, one strand shown
# How it was run: as §1
# EHF = target: T5, EHF (Homo sapiens, UniProt Q9NZC4 1-300); conditions: protein: recombinant; tags: N-terminal GST; dsDNA, one strand shown
# T5 sequence: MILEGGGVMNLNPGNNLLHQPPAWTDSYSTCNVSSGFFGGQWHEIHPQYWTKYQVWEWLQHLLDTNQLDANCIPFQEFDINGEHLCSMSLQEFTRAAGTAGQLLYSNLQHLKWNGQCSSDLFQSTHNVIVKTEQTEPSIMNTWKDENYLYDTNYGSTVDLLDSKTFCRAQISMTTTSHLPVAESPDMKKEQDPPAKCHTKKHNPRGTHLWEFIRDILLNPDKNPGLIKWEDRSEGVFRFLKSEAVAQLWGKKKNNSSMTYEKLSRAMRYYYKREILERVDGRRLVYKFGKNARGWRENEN
# How it was run: as §1
# SPI1 = SPI1 (Homo sapiens, UniProt P17947 1-270); conditions: protein: recombinant; tags: N-terminal GST; dsDNA, one strand shown
# How it was run: as §1
# SPIB = SPIB (Homo sapiens, UniProt Q01892 1-262); conditions: protein: recombinant; tags: N-terminal GST; dsDNA, one strand shown
# How it was run: as §1
# ELK3 = target: T6, ELK3 (Homo sapiens, UniProt P41970 1-407); conditions: protein: recombinant; tags: N-terminal GST; dsDNA, one strand shown
# T6 sequence: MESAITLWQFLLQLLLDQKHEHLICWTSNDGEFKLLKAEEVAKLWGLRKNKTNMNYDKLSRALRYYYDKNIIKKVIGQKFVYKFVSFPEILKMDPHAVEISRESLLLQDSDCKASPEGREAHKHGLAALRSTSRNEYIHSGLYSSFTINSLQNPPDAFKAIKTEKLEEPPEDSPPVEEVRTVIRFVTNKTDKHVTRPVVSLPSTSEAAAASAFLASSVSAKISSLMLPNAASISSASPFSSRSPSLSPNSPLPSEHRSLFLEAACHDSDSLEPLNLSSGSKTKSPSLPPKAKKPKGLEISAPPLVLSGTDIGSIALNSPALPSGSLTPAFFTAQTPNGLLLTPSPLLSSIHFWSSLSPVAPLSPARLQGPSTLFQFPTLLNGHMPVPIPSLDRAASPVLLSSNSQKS
# How it was run: as §1
# FEV = target: T7, FEV (Homo sapiens, UniProt Q99581 1-238); conditions: protein: recombinant; tags: N-terminal GST; dsDNA, one strand shown
# T7 sequence: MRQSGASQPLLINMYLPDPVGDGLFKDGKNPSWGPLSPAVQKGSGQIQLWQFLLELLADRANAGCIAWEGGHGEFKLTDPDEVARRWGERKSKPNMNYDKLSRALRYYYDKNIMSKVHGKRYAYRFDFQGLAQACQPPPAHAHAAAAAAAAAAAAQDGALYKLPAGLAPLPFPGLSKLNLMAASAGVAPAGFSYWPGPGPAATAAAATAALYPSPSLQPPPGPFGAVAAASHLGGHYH
# How it was run: as §1
# ETV5 = ETV5 (Homo sapiens, UniProt P41161 1-510); conditions: protein: recombinant; tags: N-terminal GST; dsDNA, one strand shown
# How it was run: as §1
# HSF1 = HSF1 (Homo sapiens, UniProt Q00613 1-529); conditions: protein: recombinant; tags: N-terminal GST; chain copies: 3; dsDNA, one strand shown
# How it was run: as §1
# SPIC = target: T8, SPIC (Homo sapiens, UniProt Q8N5J4 1-248); conditions: protein: recombinant; tags: N-terminal GST; dsDNA, one strand shown
# T8 sequence: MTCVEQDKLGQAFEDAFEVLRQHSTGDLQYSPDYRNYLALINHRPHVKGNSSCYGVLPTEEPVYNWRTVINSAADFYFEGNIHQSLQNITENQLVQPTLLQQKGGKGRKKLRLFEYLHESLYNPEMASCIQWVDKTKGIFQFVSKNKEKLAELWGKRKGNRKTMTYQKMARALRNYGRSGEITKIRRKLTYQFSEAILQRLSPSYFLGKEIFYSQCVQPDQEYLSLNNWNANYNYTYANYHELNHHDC
# How it was run: as §1
# ELF4 = ELF4 (Homo sapiens, UniProt Q99607 1-663); conditions: protein: recombinant; tags: N-terminal GST; dsDNA, one strand shown
# How it was run: as §1
# ELK4 = target: T9, ELK4 (Homo sapiens, UniProt P28324-2 1-405); conditions: protein: recombinant; tags: N-terminal GST; dsDNA, one strand shown
# T9 sequence: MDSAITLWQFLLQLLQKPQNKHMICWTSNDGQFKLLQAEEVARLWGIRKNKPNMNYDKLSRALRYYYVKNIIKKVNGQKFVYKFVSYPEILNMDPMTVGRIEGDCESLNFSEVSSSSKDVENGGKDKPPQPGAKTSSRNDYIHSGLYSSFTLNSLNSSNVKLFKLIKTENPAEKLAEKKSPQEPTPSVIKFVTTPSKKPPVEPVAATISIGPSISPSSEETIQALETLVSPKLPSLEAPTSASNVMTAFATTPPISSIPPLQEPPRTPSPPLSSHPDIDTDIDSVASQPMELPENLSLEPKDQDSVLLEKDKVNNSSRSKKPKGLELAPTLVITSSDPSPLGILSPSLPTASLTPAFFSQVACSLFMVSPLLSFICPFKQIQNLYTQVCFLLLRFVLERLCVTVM
# How it was run: as §1
# ETV2 = target: T10, ETV2 (Homo sapiens, UniProt O00321 1-342); conditions: protein: recombinant; tags: N-terminal GST; dsDNA, one strand shown
# T10 sequence: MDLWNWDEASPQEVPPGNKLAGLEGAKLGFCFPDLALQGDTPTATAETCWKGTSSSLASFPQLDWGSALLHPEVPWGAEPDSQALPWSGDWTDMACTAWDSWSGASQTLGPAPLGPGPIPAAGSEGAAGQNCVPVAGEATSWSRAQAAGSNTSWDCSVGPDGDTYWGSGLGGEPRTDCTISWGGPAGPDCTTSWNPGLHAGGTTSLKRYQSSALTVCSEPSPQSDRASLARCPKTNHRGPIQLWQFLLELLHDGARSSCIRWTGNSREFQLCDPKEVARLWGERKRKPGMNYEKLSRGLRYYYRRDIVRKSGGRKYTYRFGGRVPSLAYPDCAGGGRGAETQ
# How it was run: as §1
# ELF3 = target: T11, ELF3 (Homo sapiens, UniProt P78545 1-371); conditions: protein: recombinant; tags: N-terminal GST; dsDNA, one strand shown
# T11 sequence: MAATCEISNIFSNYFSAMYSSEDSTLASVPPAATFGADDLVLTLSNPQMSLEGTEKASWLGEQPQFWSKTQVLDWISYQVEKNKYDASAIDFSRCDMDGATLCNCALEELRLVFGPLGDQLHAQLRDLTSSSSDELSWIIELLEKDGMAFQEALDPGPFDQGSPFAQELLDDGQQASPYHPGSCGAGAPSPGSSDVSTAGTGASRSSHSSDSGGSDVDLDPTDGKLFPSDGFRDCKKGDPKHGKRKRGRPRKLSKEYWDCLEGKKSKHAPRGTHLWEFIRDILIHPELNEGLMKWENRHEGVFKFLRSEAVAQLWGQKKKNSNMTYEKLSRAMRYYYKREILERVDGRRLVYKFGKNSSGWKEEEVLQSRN
# How it was run: as §1
# ETV1 = ETV1 (Homo sapiens, UniProt P50549 1-477); conditions: protein: recombinant; tags: N-terminal GST; dsDNA, one strand shown
# How it was run: as §1
# ELF4, sequence (Q99607 whole entry): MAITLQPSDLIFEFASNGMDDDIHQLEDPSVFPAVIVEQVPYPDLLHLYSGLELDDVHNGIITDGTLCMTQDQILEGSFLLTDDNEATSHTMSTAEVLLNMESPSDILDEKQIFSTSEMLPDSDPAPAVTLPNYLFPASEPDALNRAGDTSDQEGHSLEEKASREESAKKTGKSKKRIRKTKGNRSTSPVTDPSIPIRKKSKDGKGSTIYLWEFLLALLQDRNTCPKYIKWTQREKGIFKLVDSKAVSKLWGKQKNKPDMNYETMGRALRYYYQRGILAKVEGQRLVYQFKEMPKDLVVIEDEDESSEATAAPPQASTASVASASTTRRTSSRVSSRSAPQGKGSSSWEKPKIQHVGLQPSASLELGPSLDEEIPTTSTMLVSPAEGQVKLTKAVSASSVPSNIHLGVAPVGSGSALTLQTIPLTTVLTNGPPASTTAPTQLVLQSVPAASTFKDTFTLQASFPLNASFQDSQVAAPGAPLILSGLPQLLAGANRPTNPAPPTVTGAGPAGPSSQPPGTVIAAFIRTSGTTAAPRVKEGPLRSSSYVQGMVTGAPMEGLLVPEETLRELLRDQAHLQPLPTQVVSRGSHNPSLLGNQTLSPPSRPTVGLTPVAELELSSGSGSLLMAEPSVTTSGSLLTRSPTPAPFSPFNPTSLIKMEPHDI
# HSF1, sequence (Q00613 whole entry): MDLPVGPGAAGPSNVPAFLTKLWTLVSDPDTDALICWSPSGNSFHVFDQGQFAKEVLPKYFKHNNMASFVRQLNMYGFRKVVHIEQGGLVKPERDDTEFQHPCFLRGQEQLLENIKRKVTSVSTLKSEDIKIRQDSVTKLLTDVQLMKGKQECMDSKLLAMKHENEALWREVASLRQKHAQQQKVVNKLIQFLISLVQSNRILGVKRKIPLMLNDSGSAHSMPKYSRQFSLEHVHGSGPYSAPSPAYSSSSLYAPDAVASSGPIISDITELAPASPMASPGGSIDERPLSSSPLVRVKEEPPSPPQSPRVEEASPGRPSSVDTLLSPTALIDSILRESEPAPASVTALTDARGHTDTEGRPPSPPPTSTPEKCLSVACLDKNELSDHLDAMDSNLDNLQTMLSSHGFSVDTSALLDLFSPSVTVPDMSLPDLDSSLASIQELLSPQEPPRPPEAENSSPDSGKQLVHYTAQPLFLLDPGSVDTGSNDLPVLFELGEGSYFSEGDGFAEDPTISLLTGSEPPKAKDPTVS
# ETV1, sequence (P50549 whole entry): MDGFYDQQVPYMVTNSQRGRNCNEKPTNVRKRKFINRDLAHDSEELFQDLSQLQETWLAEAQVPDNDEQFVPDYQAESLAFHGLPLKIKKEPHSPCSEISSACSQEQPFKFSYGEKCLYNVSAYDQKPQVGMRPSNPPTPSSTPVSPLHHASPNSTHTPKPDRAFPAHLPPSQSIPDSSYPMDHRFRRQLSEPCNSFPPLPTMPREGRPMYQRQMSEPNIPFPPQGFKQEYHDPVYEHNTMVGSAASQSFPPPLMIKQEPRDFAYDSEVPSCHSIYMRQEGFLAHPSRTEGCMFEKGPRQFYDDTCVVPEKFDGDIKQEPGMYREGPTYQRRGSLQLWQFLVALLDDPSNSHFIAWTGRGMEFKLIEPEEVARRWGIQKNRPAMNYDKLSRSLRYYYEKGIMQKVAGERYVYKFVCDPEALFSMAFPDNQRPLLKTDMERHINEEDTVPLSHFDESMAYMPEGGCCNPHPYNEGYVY
# SPIB, sequence (Q01892 whole entry): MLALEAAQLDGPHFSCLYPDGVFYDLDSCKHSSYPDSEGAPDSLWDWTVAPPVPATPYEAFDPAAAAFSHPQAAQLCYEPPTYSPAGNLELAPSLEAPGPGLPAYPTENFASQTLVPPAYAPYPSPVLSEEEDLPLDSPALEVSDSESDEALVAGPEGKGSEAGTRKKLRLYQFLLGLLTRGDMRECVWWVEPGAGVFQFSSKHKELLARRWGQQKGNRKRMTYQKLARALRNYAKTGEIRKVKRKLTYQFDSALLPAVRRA
# ELF1, sequence (P32519 whole entry): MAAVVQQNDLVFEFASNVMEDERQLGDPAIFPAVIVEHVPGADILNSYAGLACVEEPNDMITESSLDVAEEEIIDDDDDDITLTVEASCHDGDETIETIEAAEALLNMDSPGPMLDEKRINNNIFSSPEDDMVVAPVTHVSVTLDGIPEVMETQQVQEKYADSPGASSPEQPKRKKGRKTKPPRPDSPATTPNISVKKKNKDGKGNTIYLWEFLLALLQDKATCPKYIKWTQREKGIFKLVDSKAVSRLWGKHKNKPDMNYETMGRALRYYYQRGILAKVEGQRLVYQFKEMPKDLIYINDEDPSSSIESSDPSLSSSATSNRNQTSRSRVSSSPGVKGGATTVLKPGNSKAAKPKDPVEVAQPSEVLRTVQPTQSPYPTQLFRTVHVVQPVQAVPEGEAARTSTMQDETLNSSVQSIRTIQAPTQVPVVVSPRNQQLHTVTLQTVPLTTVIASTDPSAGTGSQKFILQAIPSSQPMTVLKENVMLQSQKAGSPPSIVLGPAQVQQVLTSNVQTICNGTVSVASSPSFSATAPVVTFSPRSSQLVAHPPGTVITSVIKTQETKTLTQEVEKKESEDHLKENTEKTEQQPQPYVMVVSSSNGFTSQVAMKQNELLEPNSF
# ETV5, sequence (P41161 whole entry): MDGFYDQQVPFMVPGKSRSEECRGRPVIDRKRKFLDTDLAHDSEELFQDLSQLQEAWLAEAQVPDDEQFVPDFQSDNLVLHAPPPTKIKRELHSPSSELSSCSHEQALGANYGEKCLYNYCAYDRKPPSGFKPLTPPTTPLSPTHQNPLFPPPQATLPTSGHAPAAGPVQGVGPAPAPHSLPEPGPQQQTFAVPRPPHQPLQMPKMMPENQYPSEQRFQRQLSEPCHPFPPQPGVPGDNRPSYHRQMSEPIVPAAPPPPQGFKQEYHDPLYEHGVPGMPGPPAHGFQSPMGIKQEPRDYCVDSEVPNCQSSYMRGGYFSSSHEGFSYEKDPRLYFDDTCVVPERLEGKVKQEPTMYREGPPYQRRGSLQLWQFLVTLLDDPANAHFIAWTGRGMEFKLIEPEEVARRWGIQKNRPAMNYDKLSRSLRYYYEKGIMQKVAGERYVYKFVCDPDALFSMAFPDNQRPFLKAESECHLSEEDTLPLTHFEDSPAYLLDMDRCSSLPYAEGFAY
sequence,measurement,setting,value
CGTCCT,binding signal,FLI1,"1.28 fold enrichment (6-mer frequency, TF over GST control)"
same,binding signal,ELK1,"1.44 fold enrichment (6-mer frequency, TF over GST control)"
same,binding signal,GABPA,"1.32 fold enrichment (6-mer frequency, TF over GST control)"
same,binding signal,ERG,"1.41 fold enrichment (6-mer frequency, TF over GST control)"
same,binding signal,ELF1,"1.3 fold enrichment (6-mer frequency, TF over GST control)"
same,binding signal,EHF,"1.37 fold enrichment (6-mer frequency, TF over GST control)"
same,binding signal,SPI1,"1.42 fold enrichment (6-mer frequency, TF over GST control)"
same,binding signal,SPIB,"1.38 fold enrichment (6-mer frequency, TF over GST control)"
same,binding signal,ELK3,"1.47 fold enrichment (6-mer frequency, TF over GST control)"
same,binding signal,FEV,"1.38 fold enrichment (6-mer frequency, TF over GST control)"
same,binding signal,ETV5,"1.32 fold enrichment (6-mer frequency, TF over GST control)"
same,binding signal,HSF1,"1.08 fold enrichment (6-mer frequency, TF over GST control)"
same,binding signal,SPIC,"1.27 fold enrichment (6-mer frequency, TF over GST control)"
same,binding signal,ELF4,"1.44 fold enrichment (6-mer frequency, TF over GST control)"
same,binding signal,ELK4,"1.4 fold enrichment (6-mer frequency, TF over GST control)"
same,binding signal,ETV2,"1.66 fold enrichment (6-mer frequency, TF over GST control)"
same,binding signal,ELF3,"1.31 fold enrichment (6-mer frequency, TF over GST control)"
same,binding signal,ETV1,"1.24 fold enrichment (6-mer frequency, TF over GST control)"
